Beta cell apopt = beta cell apoptosis inhibition | INS-1E cytokine-induced death, ATP luminescence, 48 h; percent of positive-control rescue, neutral wells zero | 300,000 compounds, 0.8% hits | protection from apoptosis, % (no concentration beside the values);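 active = Every replicate reaches about 75%, or at least half do and their mean reaches it too, limit read from the data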;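 also: higher means more ATP so stronger rescue from cytokine killing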
Jurkat NFkB inh = inhibitors of the PMA/ionomycin-induced NF-kB reporter in Jurkat cells; PMA/ionomycin-induced NF-kB luciferase reporter, luminescence; inhibition, % at 4 µM; 330,000 compounds, 0.53% hits; AID 435003; in the data active = inhibition above about 50%
Gli-Sufu antag = antagonists of Gli-Sufu signaling. Sufu-KO-LIGHT fibroblasts, Gli luciferase reporter luminescence. AID 588413. inhibition, % at 5 µM. 340,000 compounds, 0.74% hits;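 active = inhibition above about 55%, limit read from the data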
697 NFkB inh = lowers PMA/ionomycin-induced NF-kB signal in 697 B cells | 697 B-cell NF-kB luciferase reporter, 16 h | 330,000 compounds, 0.33% hits | inhibition, % at 4 µM | AID 435022; in the data active = inhibition above about 35%
697 NFkB conf = lowers PMA/ionomycin-induced NF-kB signal in 697 B cells | shares compounds with 697 NFkB inh | 697 B-cell NF-kB luciferase, 16 h | inhibition, % at 4 µM | 2,000 compounds, 35% hits; in the data active = inhibition mostly above about 28%, no sharp cut-off; inactive = mostly below about 22%
Each line names hits and unclear results; the compound was inactive in the other large screens (follow-up assays come after a bar, where shown). Compounds with a hit are over-represented: about 1.8% of the library has one in this group of screens.

O=C(OCC(=O)N1CCN(C(=O)COC(=O)c2ccc(O)cc2O)CC1)c1ccc(O)cc1O	697 NFkB inh 39 | 697 NFkB conf inactive
NC(=S)N=Nc1c(O)n(Cc2ccccc2)c2ccccc12	697 NFkB inh 45 | 697 NFkB conf 39
COc1cc(NS(=O)(=O)c2cccc3nsnc23)cc(OC)c1	none
COc1cc(OC)cc(-c2cc3nc(C)c(CCC(=O)Nc4nc(C)cs4)c(C)n3n2)c1	697 NFkB inh 36 | 697 NFkB conf 39
COc1ccc(N(CC(=O)N2CCN(c3ccc(Cl)cc3)CC2)S(=O)(=O)c2c(C)n[nH]c2C)cc1	697 NFkB inh 37 | 697 NFkB conf 32
O=S(=O)(Nc1cc(C(F)(F)F)ccc1N1CCOCC1)c1ccccc1	none
CC(NC(=O)CSc1ncnc2nc[nH]c12)c1ccccc1 (stereo not drawn)	none
O=C(Cn1ncc(Cl)c(Cl)c1=O)c1ccc(Cl)cc1	none (no result: Jurkat NFkB inh, 697 NFkB inh)
CC1Cc2ccccc2N1S(=O)(=O)c1cnc(Cl)c(Cl)c1 (stereo not drawn)	697 NFkB inh 45 | 697 NFkB conf 33
CN(C)C(=O)CCc1ccc2c3c([nH]c2c1)[C@]1(CCc2ccccc2)[C@@H](C(=O)N2CCCCC2)C[C@H](CC(=O)NCc2ccco2)C(=O)N1CC3	697 NFkB inh 39.1 (no result: Beta cell apopt, Jurkat NFkB inh) | 697 NFkB conf inactive
Fc1ccc(-c2nc(-c3cccs3)no2)cc1	none
Cc1cccn2c(=O)c3cc(C(=O)NC4CCCCC4)c(=N)n(CCN4CCOCC4)c3nc12	697 NFkB inh 53.5 | 697 NFkB conf 39.2
OC1CCCN(CC(O)COC(c2ccccc2)c2ccccc2)C1 (stereo not drawn)	none
O=C(c1cc2nc(-c3ccccc3)cc(-c3ccccc3)n2n1)N1CCN(C(=O)c2ccco2)CC1	697 NFkB inh 42 | 697 NFkB conf 36
Cc1ccc(-c2cc3nc(C)cc(NCc4ccco4)n3n2)cc1	none | 697 NFkB conf inactive
COc1ccc(CCNC(=O)c2cc(-c3ccco3)on2)cc1OC	697 NFkB inh 49.6 | 697 NFkB conf inactive
O=C(Nc1cnn(Cc2ccc(F)cc2)c1)c1cc(-c2ccco2)on1	697 NFkB inh 41.1 | 697 NFkB conf inactive
CCC(=O)N1CCc2cc(OC)c(OC)cc2C1COc1ccccc1OC (stereo not drawn)	none (no result: Beta cell apopt, Jurkat NFkB inh, 697 NFkB inh)
Cc1ccc(/C=C/C(=O)OCC(=O)Nc2ccccc2Sc2ccccc2)cc1	none
CC(=O)c1c[nH]c(C(=O)Nc2ccc(N3CCCCCC3)cc2)c1	697 NFkB inh 40 | 697 NFkB conf inactive
Cc1nnc(SCc2ccccc2CSc2nnc(C)s2)s1	none
COc1cccc2cc(-c3n[nH]c(=S)n3C)oc12	none
COc1ccc2nc(NC(=O)c3ccco3)sc2c1	none | 697 NFkB conf inactive
CCOc1ccc(Br)cc1C(=O)Nc1ccc(C(=O)NCC(C)C)cc1	none
O=C(CCCCCN1C(=O)c2ccccc2C1=O)Nc1ccccc1	none
Nc1ccc(-c2ncc(-c3ccccc3)o2)cc1	697 NFkB inh 39.9 (no result: Beta cell apopt) | 697 NFkB conf inactive
O=C(Nc1ccc2ccccc2c1)c1cccc([N+](=O)[O-])c1	none
Cc1oc(-c2ccccc2Cl)nc1CSc1nc2c(c(=O)[nH]1)CCC2	697 NFkB inh 41 | 697 NFkB conf inactive
COc1ccc(C2NC(=O)CCC2[N+](=O)[O-])cc1 (stereo not drawn)	none (no result: Beta cell apopt)
NC(=O)c1ccccc1NC(=O)/C=C/c1ccccc1	none
Cc1ccc(C(=O)c2coc3ccc(O)cc23)cc1	none | 697 NFkB conf inactive
CC(NC(=O)c1ccc(S(C)(=O)=O)cc1)c1cccc2ccccc12 (stereo not drawn)	none
CC1Cc2ccccc2N1S(=O)(=O)c1cnc(Cl)c(Br)c1 (stereo not drawn)	697 NFkB inh 40 | 697 NFkB conf 35
Cc1ccc2c(c1)cc(C(=O)NCc1ccccc1)n2C	none | 697 NFkB conf inactive
COC(=O)[C@]1(CC(C)C)N[C@H](c2ccc(-c3ccc(OC)cc3)cc2)[C@@H]2C(=O)N(C)C(=O)[C@@H]21	none
Cc1ccc(C(=O)Nc2nc(-c3ccccn3)cs2)o1	none
CCn1c(=O)cc(SCC(=O)N2CCN(C(=O)c3ccco3)CC2)c2ccccc21	697 NFkB inh 53.4 | 697 NFkB conf 38.3
CN1CCN(S(=O)(=O)c2cccc(C(=O)Nc3sc4c(c3-c3nc5ccccc5[nH]3)CCCC4)c2)CC1	none
COc1ccc(OC)c(C2C(C(C)=O)=C(O)C(=O)N2CCc2ccc(OC)c(OC)c2)c1 (stereo not drawn)	none
O=C1OCCN1C(=O)[C@H]1[C@H](c2ccc(Cl)cc2)C(c2ccc(F)cc2)=NN1c1ccccc1	none (no result: Beta cell apopt, Jurkat NFkB inh)
COc1ccc(NC(=S)NCc2ccccc2)c(OC)c1	697 NFkB inh 43 (no result: Beta cell apopt) | 697 NFkB conf 30
Cc1cc(C(=O)COC(=O)c2ccco2)c(C)n1Cc1ccco1	none
C/C(=N\NC(=O)c1ccccn1)c1ccc(Cl)cc1	none
CCn1c(=O)cc(SCC(=O)N2CCOCC2)c2ccccc21	697 NFkB inh 42.0 | 697 NFkB conf 45.2
CC(=O)Nc1nc2ccc(NC(=O)c3ccco3)cc2s1	none
Cc1ccc2nc(NC(=O)c3ccc(Br)o3)sc2c1	none | 697 NFkB conf inactive
CCCCCC(=O)N/N=C(\C)c1ccccn1	none
O=C(OCC1OC2C(Oc3nc(=O)ccn32)C1O)c1ccccc1 (stereo not drawn)	none
Cc1ccc(CONS(=O)(=O)c2cc(C)ccc2C)cc1	none
COc1cc(OC)c(NC(=S)Nc2cccc(C(C)=O)c2)cc1Cl	none
CCOc1cc(/C=C2\C(=N)N3N=CSC3=NC2=O)ccc1OS(=O)(=O)c1ccccc1	697 NFkB inh 43.9 | 697 NFkB conf inactive
Cc1ccc(-n2nc3c(=O)n(CCCC(=O)NCc4ccc(F)cc4)nc(C)c3c2C)cc1	697 NFkB inh 39.1 | 697 NFkB conf inactive
CCNS(=O)(=O)c1ccc2c3c(cccc13)C(=O)N2	697 NFkB inh 38 (no result: Beta cell apopt) | 697 NFkB conf inactive
Cc1ccc(CSc2nnc(SCC(=O)N/N=C/C=C/c3ccccc3[N+](=O)[O-])s2)cc1	697 NFkB inh 66 | 697 NFkB conf 55
COc1ccc(NC(=O)C2CCCN2C(=O)OCc2ccccc2)c(OC)c1 (stereo not drawn)	697 NFkB inh 36 | 697 NFkB conf inactive
Cc1nc2ccccc2c(=O)n1/N=C1\C(=O)N(C)c2ccccc21	697 NFkB inh 58 (no result: Gli-Sufu antag) | 697 NFkB conf inactive
Cc1ccc2c(c1)c1c3n2CCN(CC#N)C3CCC1 (stereo not drawn)	none
C(=C\c1ccc2ccccc2n1)/c1ccccc1	none | 697 NFkB conf inactive
O=C(N/N=C/c1cc2c(cc1Br)OCO2)c1cccnc1	none
COc1ccc(-c2c[n+]3c(n2-c2ccccc2)SCC3)cc1OC	none
CCOC(=O)N1CCC(N2CCN(S(=O)(=O)c3ccc([N+](=O)[O-])cc3)CC2)CC1	697 NFkB inh 35 | 697 NFkB conf inactive
COc1ccc(S(=O)(=O)N2CCOCC2)cc1NC(=O)Cc1c(Cl)cccc1Cl	none
CCOC(=O)c1sc(NC(=O)c2ccncc2)c(C#N)c1C	none

Screening data as filed in PubChem BioAssay.
